{
  "source": "PubChem BioAssay AID687014",
  "about": "(The Scripps Research Institute Molecular Screening Center, 2013)",
  "note": "Screen size: about 370,000 compounds; about 6,800 (1.8%) were called active. What follows is part of a selection rich in actives, with near analogues and random picks from the rest. Unmarked numbers belong to inactive results.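 Rule for the calls: active = activation above a cutoff set at the mean of all screened compounds plus 3 SD (cut at about 10% in these data); inactive = the rest.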",
  "data": [
    {"system": "Nuclear hormone receptor DAF-12 (Heterodera glycines), GAL4 fusion", "experiment": "hgDAF-12 GAL4 fusion reporter activation – cell-based, luminescence, HEK293, UAS-luciferase, primary screen (AID 687014);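 note: 0% = DMSO wells and 100% = sodium butyrate wells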", "details": "HEK293 GAL4-hgDAF12 UAS-luciferase reporter, agonist luminescence; at 6.8 µM; stronger effect = higher value; normalized to butyrate control", "values": [
      {"smiles": "COc1ccc(-n2c(SCC(=O)Nc3ccccc3-c3ccccc3)nnc2-c2cccnc2)cc1", "activation": "0.21%"},
      {"smiles": "CC(C)C(C)NC(=O)COc1ncnc2ccccc12", "note": "(stereo not given)", "activation": "1.57%"},
      {"smiles": "Cc1c[nH]c2cccc(-c3ccc(Cl)cc3)c12", "activation": "5.56%"},
      {"smiles": "CCOc1ccc(OCc2ccc(C(=O)N(C)c3ccccc3)o2)cc1", "activation": "-0.02%"},
      {"smiles": "OC(c1ccccc1)c1nc(-c2cnc3ccccc3c2)cs1", "note": "(stereo not given)", "activation": "22.6% (active)"},
      {"smiles": "COC(=O)C1=C(C)N(Cc2ccc(C(F)(F)F)cc2)C(=NCc2ccccc2)NC1c1ccccc1C(F)(F)F", "note": "(stereo not given)", "activation": "1.9%"},
      {"smiles": "Cc1ccc(NC(=S)Nc2ncccc2C)c(C)c1", "activation": "11.8% (active)"},
      {"smiles": "O=S1(=O)c2c(cccc2N2CCCC2)O[C@H](COCc2ccccc2)CN1C1CC1", "activation": "-1.8%"},
      {"smiles": "Clc1ccc(Cc2nnc(-c3cccs3)o2)cc1", "activation": "12.7% (active)"},
      {"smiles": "CC1CC(=NNC(=O)C2COc3ccccc3O2)CC(C)(C)C1", "note": "(stereo not given)", "activation": "3.29%"},
      {"smiles": "COCCNC(=O)c1ccc(-n2c(SCc3cccnc3)nc3ccccc3c2=O)cc1", "activation": "-1.1%"},
      {"smiles": "O=C(N/N=C/c1sc(N2CCCCC2)nc1-c1cccs1)c1cccnc1", "activation": "1.92%"},
      {"smiles": "CCOC(=O)c1cc(C(C)C)sc1NC(=O)COC(=O)c1nccnc1N", "activation": "0.71%"},
      {"smiles": "CCCOc1ccc(C(=O)NCCc2ccccc2)cc1", "activation": "18.9% (active)"},
      {"smiles": "Cc1ccc(-c2noc(CNC(=O)c3ccoc3C)n2)cc1", "activation": "-0.34%"},
      {"smiles": "Cc1cc(C)c2nc(NC(=O)C3CCCO3)sc2c1", "note": "(stereo not given)", "activation": "11.9% (active)"},
      {"smiles": "CCOc1ccc2nc(C(=O)N3CCCC(C)C3)sc2c1", "note": "(stereo not given)", "activation": "17.9% (active)"},
      {"smiles": "CC(C)Cc1cc(C(=O)Nc2cc(Br)ccc2O)no1", "activation": "6.04%"},
      {"smiles": "O=C(Nc1ccc(C2CC2(Cl)Cl)cc1)c1cccc([N+](=O)[O-])c1", "note": "(stereo not given)", "activation": "14.5% (active)"},
      {"smiles": "CCOc1ccc(NC(=O)c2ccc(NC(=O)C3CCCO3)cc2)cc1", "note": "(stereo not given)", "activation": "-1.61%"},
      {"smiles": "C/C(=N\\NC(=S)Nc1ccc(C)cc1)c1cc2ccccc2o1", "activation": "0.54%"},
      {"smiles": "CN(C)c1ccnc2sc(C(=O)c3ccccc3)c(N)c12", "activation": "21.3% (active)"},
      {"smiles": "COc1ccc(-n2c(SCC(=O)Nc3ccc4c(c3)OCCO4)nnc2-c2ccc(Cl)cc2)cc1", "activation": "-1.31%"},
      {"smiles": "O=C(Nc1ccc(Cl)cn1)c1ccc2c(c1)OCCO2", "activation": "18.1% (active)"},
      {"smiles": "Cc1cc(OCc2cc(C(=O)NCc3cc(C(C)C)no3)no2)cc(C)c1Cl", "activation": "15.1% (active)"},
      {"smiles": "COc1cccc(C(=O)Nc2nnc(S(=O)(=O)N3CCOCC3)s2)c1", "activation": "3.2%"},
      {"smiles": "CCC(=O)c1c(CC)c2n3c1=CC[C@H]3CC(Br)C=2", "note": "(stereo not given in full)", "activation": "-0.81%"},
      {"smiles": "O=C(CSC(=S)N1CCOCC1)c1ccccc1", "activation": "10.7% (active)"},
      {"smiles": "CCCNC(=O)c1cc2c(c(-c3cccc(-c4ccc(C#N)cc4)c3)n1)[C@@H](CCO)N(C(=O)CC)C2", "activation": "-0.02%"},
      {"smiles": "COC(=O)C12C=C3CC(c4ccccc4)=C3C(=O)N1Cc1[nH]c3ccccc3c1C2", "note": "(stereo not given)", "activation": "-0.17%"},
      {"smiles": "CCOC(=O)c1cccc(NC(=O)CN(C)S(=O)(=O)c2ccc(-c3cocn3)s2)c1", "activation": "1.77%"},
      {"smiles": "CC(=O)Nc1cccc(C(=O)OCC(=O)c2ccc3c(c2)OCO3)c1", "activation": "17.4% (active)"},
      {"smiles": "CN(CC(=O)Nc1ccc(Cl)cc1)CC(=O)Nc1cccc2ccccc12", "activation": "0.52%"},
      {"smiles": "Cc1cc(O)cc(O)c1C(=O)Cc1cnn(-c2ccccc2)c1", "activation": "-1.43%"},
      {"smiles": "O=C(c1ccc(C(F)(F)F)cc1)C1CCCN(C(=O)c2csnn2)C1", "note": "(stereo not given)", "activation": "-0.18%"},
      {"smiles": "COC(=O)[C@]12C[C@H](CC(=O)NCCCN3CCCC3=O)C(=O)N(CCc3ccc(OC)c(OC)c3)C1=C[C@H](COCc1ccccc1)O[C@@H]2C", "activation": "4.36%"},
      {"smiles": "CCOC(=O)Cn1c2c(n(-c3ccc(F)cc3)c1=O)C=C(c1ccccc1)[C@@H](C)C(C(=O)N(C)C1CCCCC1)=C2", "activation": "-2.75%"},
      {"smiles": "CN1OC[C@@H]2CN(C(=O)c3ccc(-c4ccccc4)cc3)[C@H](c3ccc(-c4cccc(F)c4)cc3)C[C@@H]21", "activation": "2.92%"},
      {"smiles": "COC(=O)c1c(-c2ccc(OC)cc2)c2c(c3c4cc(OC)ccc4n(S(=O)(=O)c4ccc(F)cc4)c13)C(=O)N(C)C2", "activation": "-2.44%"},
      {"smiles": "O=C(CN1CCCc2ccccc21)NCc1ccc(F)cc1", "activation": "1.21%"},
      {"smiles": "COc1cccc(-c2cc3nc(NCCOc4ccccc4Cl)n(C)c(=O)c3s2)c1", "activation": "0.22%"},
      {"smiles": "CN(C)S(=O)(=O)c1ccc2oc(SCC(=O)Nc3ccccc3F)nc2c1", "activation": "15.5% (active)"},
      {"smiles": "CC1CCN(c2ccc(C(=O)O)cc2NS(=O)(=O)c2ccc(Br)s2)CC1", "activation": "-3.43%"},
      {"smiles": "C=C1C(C(C)C)N(C)C2=NC(c3ccccc3)CC(=O)N12", "note": "(stereo not given)", "activation": "-2.06%"},
      {"smiles": "Cc1cccc(NC(=O)C[C@H]2CC[C@H]3[C@@H](COc4ccc(NC(=O)Nc5ccccc5)cc4C(=O)N3C)O2)c1", "activation": "-1.77%"},
      {"smiles": "Nc1nonc1-n1nnc(C(=O)N/N=C/c2ccc(Cl)cc2)c1-c1ccc2c(c1)OCO2", "activation": "-0.85%"},
      {"smiles": "N[C@@H](Cc1ccccc1)C(=O)N1CCC[C@@H]1C(=O)N1CCC2CCN(S(=O)(=O)c3ccccc3)CC21", "note": "(stereo not given in full)", "activation": "2.75%"},
      {"smiles": "Cc1nn(-c2ccccc2)c2[nH]c(C(F)(F)F)cc(=O)c12", "activation": "0.5%"},
      {"smiles": "Cc1nc2cc(NC(=O)Nc3cccc(F)c3)ccc2n1C", "activation": "14.2% (active)"},
      {"smiles": "Cn1c(SCC(=O)c2cccs2)nnc1-c1ccco1", "activation": "1.52%"},
      {"smiles": "COc1ccc(NC(=O)C2CCC(CNC(=O)[C@@H]3Cc4ccccc4CN3)CC2)cc1", "note": "(stereo not given in full)", "activation": "-1.49%"},
      {"smiles": "Cc1ccc(O)c(CCc2ccccc2)n1", "activation": "1.33%"},
      {"smiles": "CCOc1ccccc1C(=O)N1CCC[C@@H]1C(=O)N1CCC[C@H]1C(=O)NCc1ccccc1", "activation": "-0.69%"},
      {"smiles": "Nc1ncnc2c1ncn2[C@@H]1O[C@H](C(=O)N[C@@H](CCc2ccccc2)C(=O)N2CCCN(Cc3cccs3)CC2)[C@@H](O)[C@H]1O", "activation": "1.83%"},
      {"smiles": "FC(F)(F)Oc1ccc(-c2cn3cccnc3n2)cc1", "activation": "9.13%"},
      {"smiles": "CCCN(C(=O)CSc1nnc(N)s1)c1c(N)n(Cc2ccccc2)c(=O)[nH]c1=O", "activation": "-3.79%"},
      {"smiles": "Cc1ccc2nc(CN(C)C(=O)[C@@H](Cc3ccccc3)NC(=O)[C@H]3O[C@@H](n4ccc(=O)[nH]c4=O)[C@H](O)[C@@H]3O)[nH]c2c1", "activation": "-0.28%"},
      {"smiles": "COc1ccc(N(CC(=O)NC(C)(C)C)C(=O)c2ccco2)cc1", "activation": "0.5%"},
      {"smiles": "COc1ccc(-c2cc(C3CCN(c4ncccc4[N+](=O)[O-])CC3)[nH]n2)cc1", "activation": "-1.82%"},
      {"smiles": "Cc1cccc(NC(=O)c2cccc(C(=O)Nc3cccc(C)c3C)n2)c1C", "activation": "-1.93%"},
      {"smiles": "CCc1ccc(CNC(=O)CCc2nc(-c3cccs3)no2)cc1", "activation": "1.81%"},
      {"smiles": "Cc1cc2nc3c(=O)[nH]c(=O)nc-3n(C[C@H](O)[C@H](O)[C@H](O)CO)c2cc1C", "activation": "-2.63%"},
      {"smiles": "C[N+](C)(C)CCNC(=O)c1c[nH]c2ccccc12", "activation": "0.11%"},
      {"smiles": "CC(C)(C)n1nc2c(c1NC(=O)c1ccc(S(=O)(=O)N3CCCC3)cc1)CS(=O)C2", "note": "(stereo not given)", "activation": "-0.9%"},
      {"smiles": "NC(=O)c1nnsc1-c1ccc(-c2snnc2C(N)=O)cc1", "activation": "2.87%"}
    ]}
  ]
}
